The text below walks through data of the antibiotic and cytotoxicity screens of Wong et al. (2023).

Hit rate of the full screen: of about 39,000 compounds, about 1,500 (3.8%) were called active. The sample holds actives, similar compounds and a random draw of the others, so the mix is not that of the screen.

The assay concerns HSkMC (human skeletal muscle cells). Put plainly: cytotoxicity call (relative viability < 0.9). The following applies: 10 µM.
For the compound `C[C@@H](C(=O)N(C)C[C@H]1OCc2ccccc2-c2c(n(C)c3ccccc23)C(=O)N([C@@H](C)CO)C[C@@H]1C)c1ccccc1`, the cytotoxicity call is “inactive”.

Regarding `C[C@@H]1CN([C@@H](C)CO)C(=O)c2cccc(NC(=O)c3nc4ccccc4s3)c2O[C@@H]1CN(C)Cc1ccc(C(F)(F)F)cc1`, the cytotoxicity call was “inactive”.

`CNc1cccc(CN)c1`: the cytotoxicity call was “inactive”. Take `Cc1ccc(S(=O)(=O)Nc2ccc3c(c2)C(=O)N([C@@H](C)CO)C[C@@H](C)[C@@H](CN(C)S(=O)(=O)c2ccc(C)cc2)OCCCC[C@H](C)O3)cc1`: the cytotoxicity call was “inactive”. For `C[C@@H]1CN([C@H](C)CO)C(=O)c2cc(NC(=O)Nc3ccc(F)cc3)ccc2O[C@H]1CN(C)CC1CCCCC1` the value was “inactive”; for `CC(C)(C)OC(=O)N[C@H]1CCCCC/C=C\[C@@H]2C[C@@]2(C(=O)NS(=O)(=O)C2CC2)NC(=O)[C@@H]2C[C@@H](OC(=O)N3Cc4cccc(F)c4C3)CN2C1=O`, “inactive”; for `O=C(NCC(F)(F)F)c1cc2c(c(-c3cccc(-c4ccccc4F)c3)n1)[C@@H](CCO)N(C(=O)CC1CC1)C2`, “active”. For the compound `Cc1ccc(S(=O)(=O)N(C)C[C@H]2Oc3ccc(NS(=O)(=O)c4ccc(F)cc4)cc3C(=O)N([C@H](C)CO)C[C@H]2C)cc1`, the cytotoxicity call is “inactive”.

Take `C[C@@H]1CN([C@H](C)CO)C(=O)Cc2cc(NC(=O)Nc3cccc4ccccc34)ccc2O[C@H]1CN(C)CC1CCCCC1`: the cytotoxicity call is “inactive”.

Turning to `Cc1noc(C)c1NC(=O)N(C)C[C@H]1Oc2c(NC(=O)C3CCOCC3)cccc2C(=O)N([C@H](C)CO)C[C@H]1C`, the cytotoxicity call is “inactive”. Take `CCOC(=O)[C@H]1C/C=C/C[C@H](C(=O)OCC)C(=O)O[C@H]2[C@@H](OC)O[C@H](CO)[C@@H](OC(=O)c3ccc(Br)cc3)[C@@H]2OC1=O`: the cytotoxicity call is “inactive”. Take `C[C@@H]1CCCCO[C@@H](CN(C)Cc2ccccc2)[C@@H](C)CN([C@@H](C)CO)C(=O)c2cc(NC(=O)CCC(F)(F)F)ccc2O1`: the cytotoxicity call was “inactive”. For `COc1ccc([Si](C)(C)[C@@H]2[C@@H](CCO)O[C@]3(C(=O)N(Cc4ccc(N5C(=O)c6cccc7cccc5c67)cc4)c4ccccc43)[C@H]2C)cc1` the value was “inactive”; for `C[C@H](CO)N1C[C@H](C)[C@H](CN(C)CC2CCCCC2)Oc2ccc(NC(=O)Nc3ccc(F)cc3)cc2C1=O`, “inactive”.

For the compound `C[C@@H]1CCCCO[C@H](CN(C)C(=O)Nc2cccc3ccccc23)[C@@H](C)CN([C@H](C)CO)C(=O)c2cc(NC(=O)C3CCCCC3)ccc2O1`, the cytotoxicity call was “inactive”. Regarding `CC(C)NC(=O)N(C)C[C@H]1OCCCC[C@@H](C)Oc2ccc(NC(=O)Nc3ccc(C(F)(F)F)cc3)cc2C(=O)N([C@@H](C)CO)C[C@H]1C`, the cytotoxicity call was “inactive”. Take `COc1cccc(NC(=O)N(C)C[C@H]2OCc3ccccc3-c3c(n(C)c4ccccc34)C(=O)N([C@H](C)CO)C[C@H]2C)c1`: the cytotoxicity call was “inactive”.

With `Cc1ccc(S(=O)(=O)Nc2ccc3c(c2)C(=O)N([C@@H](C)CO)C[C@H](C)[C@@H](CN(C)C(=O)NC2CCCCC2)OCCCC[C@H](C)O3)cc1`, the cytotoxicity call is “inactive”. For `O=C1O[C@@H](c2ccccc2)[C@@H](c2ccccc2)N2[C@@H](c3ccc(O)cc3)[C@]3(C(=O)Nc4ccccc43)[C@@H](C(=O)NC[C@H](O)c3ccccc3)[C@H]12` the value was “inactive”. For `Cc1cccnc1[C@@H](NC(=O)C1CCN(CCOc2ccc(Cl)cc2Cl)CC1)c1ccc(Cl)cc1` the value was “inactive”. `CCN(CCO)C(=O)C1CN(C(C)=O)C1`: the cytotoxicity call was “inactive”.

Regarding `C[C@H](CO)N1C[C@H](C)[C@@H](CN(C)Cc2ccc(Oc3ccccc3)cc2)Oc2ccc(NC(=O)Nc3ccc(C(F)(F)F)cc3)cc2CC1=O`, the cytotoxicity call is “active”.
